Test results reported in PubChem BioAssay (NCATS).
Inconclusive results are not listed. Where a call stands in place of a potency, no number is given. The source made the active and inactive calls. The call rests on the fitted dose curve; in most records, active means well fitted cell-killing curve with a large enough effect; inconclusive means small, poorly fitted or top-dose-only effect, or effect the other way; inactive means no such curve, though single readings can be large or run the other way.

Assays:
[1] = Quantitative High-Throughput drug screen in 47 multiple myeloma cell lines against the NCATS MIPE library collection: XG1_PLB cell viability assay (AID 1919866); further: nearly all actives have a fitted effect of over 35% in size
How it was run: (§1)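 Cells were exposed to library compounds for 48 hours, after which ATP was measured by CellTiter-Glo. Signal was taken as median relative luminescence units.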

[2] = Quantitative High-Throughput drug screen in 47 multiple myeloma cell lines against the NCATS MIPE library collection: UTMC2_PLB cell viability assay (AID 1919868); settings: CellTiter-Glo ATP luminescence, 48 h; viability (% of DMSO control): at 45.8 µM (top of the series); further: nearly all actives have a fitted effect of over 55% in size
How it was run: as §1

[3] = Quantitative High-Throughput drug screen in 47 multiple myeloma cell lines against the NCATS MIPE library collection: PE2_PLB cell viability assay (AID 1919869); further: nearly all actives have a fitted effect of over 35% in size
How it was run: as §1

[4] = Quantitative High-Throughput drug screen in 47 multiple myeloma cell lines against the NCATS MIPE library collection: PCM6_Riken cell viability assay (AID 1919870); further: nearly all actives have a fitted effect of over 30% in size
How it was run: as §1

[5] = Quantitative High-Throughput drug screen in 47 multiple myeloma cell lines against the NCATS MIPE library collection: RPMI8226_ATCC cell viability assay (AID 1919871); further: nearly all actives have a fitted effect of over 30% in size
How it was run: as §1

[6] = Quantitative High-Throughput drug screen in 47 multiple myeloma cell lines against the NCATS MIPE library collection: OPM2_DSMZ cell viability assay (AID 1919872); further: nearly all actives have a fitted effect of over 30% in size
How it was run: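 qHTS of the MIPE 4.0 collection: 500 myeloma cells/well, 48 h drug exposure at 37C in 5% CO2, then CellTiter-Glo for 5 min at room temperature before luminescence reading.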

[7] = Quantitative High-Throughput drug screen in 47 multiple myeloma cell lines against the NCATS MIPE library collection: KMS11_JCRBsus cell viability assay (AID 1919873); further: nearly all actives have a fitted effect of over 50% in size
How it was run: as §1

[8] = Quantitative High-Throughput drug screen in 47 multiple myeloma cell lines against the NCATS MIPE library collection: VP6_DJ cell viability assay (AID 1919867); further: nearly all actives have a fitted effect of over 40% in size
How it was run: as §1

[9] = Quantitative High-Throughput drug screen in 47 multiple myeloma cell lines against the NCATS MIPE library collection: KMS28BM_JCRB cell viability assay (AID 1919874); further: nearly all actives have a fitted effect of over 35% in size
How it was run: as §1
Potency means the concentration at half of the fitted maximal effect.

| Compound | Potency [1] | Potency [2] | Potency [3] | Potency [4] | Potency [5] | Potency [6] | Potency [7] | Potency [8] | Potency [9] |
| --- | --- | --- | --- | --- | --- | --- | --- | --- | --- |
| OC(CN1CCC(Cc2ccc(F)cc2)CC1)c1ccc(Cl)cc1 (stereo unspecified) | inactive | inactive | inactive | inactive | inactive | inactive | inactive | – | – |
| Cc1ccccc1C(OCCN(C)C)c1ccccc1 (stereo unspecified) | inactive | – | inactive | – | inactive | inactive | inactive | inactive | 7.43 µM (active) |
| CCC(C)N(C)C(=O)c1cc2ccccc2c(-c2ccccc2Cl)n1 (stereo unspecified) | 5.26 µM (active) | – | – | 16.6 µM (active) | – | – | – | 6.62 µM (active) | – |
| Cc1ccccc1C(C(=O)NC1CCCC1)N(C(=O)Cn1cnc2ccccc21)c1cccc(F)c1 (stereo unspecified) | 18.7 µM (active) | – | – | inactive | 3.72 µM (active) | – | – | 2.35 µM (active) | inactive |
| CCn1cc(C(=O)O)c(=O)c2cc(F)c(N3CCNC(C)C3)c(F)c21 (stereo unspecified) | inactive | – | inactive | inactive | inactive | inactive | inactive | inactive | inactive |
| O=C(NOC[C@H](O)CO)c1ccc(F)c(F)c1Nc1ccc(I)cc1F | 0.0296 µM (active) | – | 0.0662 µM (active) | inactive | 0.0296 µM (active) | – | inactive | 0.0372 µM (active) | inactive |
| COCC(=O)NCC=Cc1ccc2ncnc(Nc3ccc(Oc4ccc(C)nc4)c(C)c3)c2c1 | 20.9 µM (active) | – | 16.6 µM (active) | 20.9 µM (active) | 16.6 µM (active) | – | 18.7 µM (active) | 18.7 µM (active) | 29.6 µM (active) |
| COc1cc2nccc(Oc3ccc(NC(=O)NC4CC4)c(Cl)c3)c2cc1C(N)=O | 18.7 µM (active) | 2.64 µM (active) | 18.7 µM (active) | 16.6 µM (active) | 20.9 µM (active) | 13.2 µM (active) | 20.9 µM (active) | – | 16.6 µM (active) |
| Clc1cccc(Cl)c1NC1=NCCN1 | inactive | – | inactive | inactive | – | inactive | – | 5.26 µM (active) | inactive |
| CCCC(CCC)C(=O)O | 20.9 µM (active) | – | inactive | – | inactive | inactive | inactive | 18.7 µM (active) | inactive |
| CCC(=O)N[C@H]1CC[C@H](C(=O)N(C)c2ccc(-c3nc4ccccc4o3)cc2)C1 | 6.62 µM (active) | – | 13.2 µM (active) | – | – | inactive | – | 14.8 µM (active) | 14.8 µM (active) |
| O=C1CCCC2=C1C(c1[nH]ncc1Cl)N=C(Nc1nc3ccccc3o1)N2 (stereo unspecified) | 2.96 µM (active) | – | 0.526 µM (active) | – | – | inactive | – | 0.0935 µM (active) | – |
| CC(C)(Sc1ccc(CCN(CCCCC2CCCCC2)C(=O)NC2CCCCC2)cc1)C(=O)O | inactive | – | – | inactive | 4.18 µM (active) | – | inactive | inactive | inactive |
| Cc1cnc(Nc2ccc(OCCN3CCCC3)cc2)nc1Nc1cccc(S(=O)(=O)NC(C)(C)C)c1 | 0.469 µM (active) | – | – | – | – | inactive | – | 0.332 µM (active) | 0.935 µM (active) |
| CCOc1cc(N2CCC(O)CC2)ccc1Nc1ncc2c(n1)N(C)c1ccccc1C(=O)N2C | 5.9 µM (active) | – | 3.72 µM (active) | 14.8 µM (active) | 20.9 µM (active) | 13.2 µM (active) | 3.32 µM (active) | 2.09 µM (active) | 4.69 µM (active) |
| S=C(NCc1ccc2c(c1)OCO2)N1CCN(c2ncnc3c2oc2ccccc23)CC1 | 0.96 µM (active) | – | 6.79 µM (active) | 4.81 µM (active) | – | – | 1.52 µM (active) | 0.96 µM (active) | 1.36 µM (active) |
| O=c1n(CCCN2CCN(c3cccc(Cl)c3)CC2)nc2ccccn12 | inactive | inactive | inactive | inactive | inactive | inactive | inactive | – | – |
| CCCS(=O)(=O)Nc1ccc(F)c(C(=O)c2c[nH]c3ncc(Cl)cc23)c1F | 18.7 µM (active) | – | – | 11.8 µM (active) | – | inactive | 26.4 µM (active) | 14.8 µM (active) | – |
| Cc1c(C)c2c(c(C)c1O)CCC(C)(COc1ccc(CC3SC(=O)NC3=O)cc1)O2 (stereo unspecified) | inactive | – | 20.9 µM (active) | 20.9 µM (active) | inactive | inactive | – | inactive | inactive |

| Compound | Potency [1] | Potency [2] | Potency [3] | Potency [4] | Potency [5] | Potency [6] | Potency [7] | Potency [8] | Potency [9] |
| --- | --- | --- | --- | --- | --- | --- | --- | --- | --- |
| OCCn1cc(-c2cnc3nnn(Cc4ccc5ncccc5c4)c3n2)cn1 | inactive | inactive | inactive | inactive | inactive | – | inactive | – | inactive |
| CC(c1cc2ccccc2s1)N(O)C(N)=O (stereo unspecified) | inactive | – | inactive | inactive | inactive | inactive | inactive | 3.32 µM (active) | inactive |
| O=C(C=Cc1ccc(/C=C/C(=O)Nc2ccc(C3=NCCN3)cc2)cc1)Nc1ccc(C2=NCCN2)cc1 | inactive | – | inactive | inactive | inactive | 0.662 µM (active) | inactive | inactive | inactive |
| CN[C@@H](C)C(=O)N[C@H]1CCCC[C@H]2CC[C@@H](C(=O)N[C@@H](c3ccccc3)c3cn(CCCCc4ccc(CCCCn5cc([C@@H](NC(=O)[C@@H]6CC[C@@H]7CCCC[C@H](NC(=O)[C@H](C)NC)C(=O)N76)c6ccccc6)nn5)cc4)nn3)N2C1=O | 23.5 µM (active) | – | 18.7 µM (active) | – | – | inactive | inactive | 18.7 µM (active) | – |
| Cc1cn[nH]c1 | 1.05 µM (active) | – | 4.69 µM (active) | 0.0833 µM (active) | 0.118 µM (active) | 4.18 µM (active) | 0.166 µM (active) | 0.0935 µM (active) | 0.0469 µM (active) |
| OC(CCN1CCCCC1)(c1ccccc1)C1CC2C=CC1C2 (stereo unspecified) | inactive | – | inactive | inactive | – | inactive | – | inactive | inactive |
| CNC(=O)c1ccc(C)c(-n2c(C)cc(OCc3ccc(F)cc3F)c(Br)c2=O)c1 | 6.62 µM (active) | – | – | 14.8 µM (active) | inactive | inactive | – | 16.6 µM (active) | inactive |
| Cc1cc(-c2ccc(CC(=O)Nc3ccc(-c4cccnc4)cc3)cc2)ccn1 | 18.7 µM (active) | – | – | 11.8 µM (active) | 5.9 µM (active) | inactive | 20.9 µM (active) | 11.8 µM (active) | – |
| C[C@]12CC[C@H](O)CC1=CC[C@@H]1[C@H]2CC[C@]2(C)C(c3cccnc3)=CC[C@H]12 | 3.23 µM (active) | – | inactive | inactive | inactive | inactive | – | 8.12 µM (active) | inactive |
| C[C@@H]1CN(Cc2ccc(F)cc2)[C@@H](C)CN1C(=O)c1cc2c(C(=O)C(=O)N(C)C)cn(C)c2cc1Cl | 18.7 µM (active) | – | 16.6 µM (active) | 18.7 µM (active) | – | inactive | – | 14.8 µM (active) | – |
| Cc1oncc1C(=O)Nc1ccc(C(F)(F)F)cc1 | 16.6 µM (active) | inactive | inactive | inactive | – | inactive | – | – | – |
| CCCc1nc2c(C)cc(-c3nc4ccccc4n3C)cc2n1Cc1ccc(-c2ccccc2C(=O)O)cc1 | 20.9 µM (active) | – | 11.8 µM (active) | – | inactive | inactive | inactive | 16.6 µM (active) | inactive |
| O=C(O)[C@@H](c1ccc(OCc2ccc3ccccc3n2)cc1)C1CCCC1 | 5.26 µM (active) | – | inactive | inactive | – | inactive | – | 5.9 µM (active) | – |
| NC[C@H](O)c1ccc(O)c(O)c1 | inactive | – | 11.8 µM (active) | – | – | inactive | – | 2.96 µM (active) | – |
| CNC(=O)c1ccc(N2C(=S)N(c3ccc(C#N)c(C(F)(F)F)c3)C(=O)C2(C)C)cc1F | 13.2 µM (active) | – | inactive | – | inactive | inactive | – | – | inactive |
| CCC(C)n1ncn(-c2ccc(N3CCN(c4ccc(OC[C@H]5CO[C@](Cn6cncn6)(c6ccc(Cl)cc6Cl)O5)cc4)CC3)cc2)c1=O (stereo partly specified) | inactive | – | inactive | – | 3.32 µM (active) | 4.69 µM (active) | 1.32 µM (active) | – | – |
| O=C1CCC(N2C(=O)c3ccccc3C2=O)C(=O)N1 (stereo unspecified) | 3.72 µM (active) | – | inactive | inactive | – | inactive | – | – | inactive |
| CC1(C)SCCN(S(=O)(=O)c2ccc(OCC#CCO)cc2)[C@@H]1C(=O)NO | inactive | – | inactive | – | inactive | inactive | – | – | inactive |
| COc1c(Cl)cc2c([nH]c3cnccc32)c1NC(=O)c1cccnc1C | 0.372 µM (active) | – | 3.32 µM (active) | 1.66 µM (active) | inactive | inactive | 23.5 µM (active) | – | 26.4 µM (active) |
